Many of the other results were omitted from the sample, so the strongest signals are more common in it than they were.
How the values were obtained:
Assay in all cases: glycan array binding signal (z-score within array); higher = stronger binding
Conditions in all cases: glycan notation: IUPAC condensed, linker removed
[1] = target: GlcNAc(b1-3)Gal(b1-4)GlcNAc(b1-6)[Gal(b1-3)]GalNAc
Summary of the method: (§1)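 From the Consortium for Functional Glycomics database, 3228 arrays were curated, keeping only those whose protein sequence was available. Binding is given as a within-array Z-score averaged across arrays sharing a protein sequence and across linkers. Negative Z-scores can be read as non-binding.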

[2] = target: GlcNAc(b1-3)Gal(b1-4)GlcNAc(b1-6)[GlcNAc(b1-3)Gal(b1-3)]GalNAc
Summary of the method: as §1

GlcNAc(b1-3)Man = target: GlcNAc(b1-3)Man
Summary of the method: as §1

[3] = target: GlcNAc(b1-4)GlcNAc(b1-4)GlcNAc(b1-4)GlcNAc(b1-4)GlcNAc(b1-4)GlcNAc
Summary of the method: as §1

[4] = target: GlcNAc6S(b1-3)Gal(b1-4)GlcNAc
Summary of the method: as §1

[5] = target: Man(a1-2)Man(a1-6)[Man(a1-3)]Man(a1-6)[Man(a1-2)Man(a1-2)Man(a1-3)]Man(b1-4)GlcNAc(b1-4)GlcNAc
Summary of the method: as §1

Man(b1-4)GlcNAc = target: Man(b1-4)GlcNAc
Summary of the method: as §1

Neu5Ac(a2-3)Gal = target: Neu5Ac(a2-3)Gal
Summary of the method: as §1

[6] = target: Neu5Ac(a2-3)Gal(b1-3)GalNAc6S
Summary of the method: as §1

[7] = target: Neu5Ac(a2-3)Gal(b1-3)GlcNAc(b1-2)[Neu5Ac(a2-3)Gal(b1-3)GlcNAc(b1-4)]Man(a1-6)[Neu5Ac(a2-3)Gal(b1-3)GlcNAc(b1-2)Man(a1-3)]Man(b1-4)GlcNAc(b1-4)GlcNAc
Summary of the method: as §1

[8] = target: Neu5Ac(a2-3)Gal(b1-3)GlcNAc(b1-3)Gal(b1-3)GlcNAc
Summary of the method: as §1

[9] = target: Neu5Ac(a2-3)Gal(b1-3)GlcNAc(b1-6)GalNAc
Summary of the method: as §1

[10] = target: Neu5Ac(a2-3)Gal(b1-3)[Fuc(a1-4)]GlcNAc(b1-3)Gal(b1-4)[Fuc(a1-3)]GlcNAc
Summary of the method: as §1

Neu5Ac(a2-3)Gal(b1-4)Glc = target: Neu5Ac(a2-3)Gal(b1-4)Glc
Summary of the method: as §1

[11] = target: Neu5Ac(a2-3)Gal(b1-4)GlcNAc(b1-2)[Neu5Ac(a2-3)Gal(b1-4)GlcNAc(b1-4)]Man(a1-3)[GlcNAc(b1-4)][Neu5Ac(a2-3)Gal(b1-4)GlcNAc(b1-4)Man(a1-6)]Man(b1-4)GlcNAc(b1-4)GlcNAc
Summary of the method: as §1

[12] = target: Neu5Ac(a2-3)Gal(b1-4)GlcNAc(b1-6)[Neu5Ac(a2-3)Gal(b1-3)]GalNAc
Summary of the method: as §1

[13] = target: Neu5Ac(a2-3)Gal(b1-4)[Fuc(a1-3)]GlcNAc(b1-3)Gal(b1-4)GlcNAc
Summary of the method: as §1

[14] = target: Neu5Ac(a2-3)Gal(b1-4)[Fuc(a1-3)]GlcNAc(b1-3)Gal(b1-4)[Fuc(a1-3)]GlcNAc(b1-3)Gal(b1-4)[Fuc(a1-3)]GlcNAc
Summary of the method: as §1

[15] = target: Neu5Ac(a2-3)Gal(b1-4)[Fuc(a1-3)]GlcNAc(b1-3)GalNAc
Summary of the method: as §1

[16] = target: Neu5Ac(a2-6)Gal(b1-3)GlcNAc(b1-3)[Gal(b1-4)GlcNAc(b1-6)]Gal(b1-4)Glc
Summary of the method: as §1

[17] = target: Neu5Ac(a2-6)Gal(b1-4)GlcNAc(b1-2)Man(a1-6)[Gal(b1-4)GlcNAc(b1-2)Man(a1-3)]Man(b1-4)GlcNAc(b1-4)GlcNAc
Summary of the method: as §1

[18] = target: Neu5Ac(a2-6)Gal(b1-4)GlcNAc(b1-3)Gal(b1-4)GlcNAc(b1-3)Gal(b1-4)GlcNAc
Summary of the method: as §1

[19] = target: Neu5Ac(a2-6)Gal(b1-4)GlcNAc(b1-3)Gal(b1-4)[Fuc(a1-3)]GlcNAc(b1-3)Gal(b1-4)[Fuc(a1-3)]GlcNAc
Summary of the method: as §1

[20] = target: Neu5Ac(a2-8)Neu5Ac(a2-8)Neu5Ac(a2-3)[GalNAc(b1-4)]Gal(b1-4)Glc
Summary of the method: as §1

[21] = target: Neu5Ac(a2-8)Neu5Ac(a2-8)Neu5Ac(a2-8)Neu5Ac(a2-3)[GalNAc(b1-4)]Gal(b1-4)Glc
Summary of the method: as §1

[22] = target: Neu5Ac(a2-8)Neu5Gc(a2-3)Gal(b1-4)GlcNAc
Summary of the method: as §1

[23] = target: Neu5Gc(a2-3)Gal(b1-3)GlcNAc
Summary of the method: as §1

B1: LF82 (Escherichia coli) (protein)
chain: ADWGPCRTASGDPFIFVTSFTKNIQNPTDNVTGQTYPDFYQWALGDKYSGVCECPSPNPTEARPTLYKTESTLAAGHNSTYFKITNNLEVSTRVYIANVGNVQVPFINKSNSQPGRECDQPTFGWTTGSKGQLSLYIAKPFVGEQNIPQTIIVSVFGTKKENVYSSVPISQVLLSGKVTVTQGCELAAGTSLDIDFGEYQAHDFKGRTGQPPQNVQKIQKELTFNCTNISDGVHIYLSLEGTPNAAYPSAISLGNADVGAVIEDGKGNILKPNDSNSLLEMNPGSLYEYVKRKVTTTITAYPVSTTGKLPAAGDYSGVATMHVELDGGGGGGGGGGATTDLGAKGTLKFSLKISQGHHHHHH
B1 was tested, and the “glycan array binding signal (z-score)” value [1] was -0.509, the “glycan array binding signal (z-score)” value [2] was 0.416 and the “glycan array binding signal (z-score)” value (GlcNAc(b1-3)Man) was 0.644. The “glycan array binding signal (z-score)” value [3] was -1.17, the “glycan array binding signal (z-score)” value [4] was -0.173 and the “glycan array binding signal (z-score)” value [5] was 0.244. For the same binder, the “glycan array binding signal (z-score)” value (Man(b1-4)GlcNAc) was 0.456, the “glycan array binding signal (z-score)” value (Neu5Ac(a2-3)Gal) was 0.191 and the “glycan array binding signal (z-score)” value [6] was 0.435. For the same binder, the “glycan array binding signal (z-score)” value [7] was 4.88, the “glycan array binding signal (z-score)” value [8] was -0.469 and the “glycan array binding signal (z-score)” value [9] was -0.373. The “glycan array binding signal (z-score)” value [10] was -0.501, the “glycan array binding signal (z-score)” value (Neu5Ac(a2-3)Gal(b1-4)Glc) was 0.503 and the “glycan array binding signal (z-score)” value [11] was 2.08. For the same binder, the “glycan array binding signal (z-score)” value [12] was -0.112, the “glycan array binding signal (z-score)” value [13] was 0.281 and the “glycan array binding signal (z-score)” value [14] was 0.12. The “glycan array binding signal (z-score)” value [15] was 0.56, the “glycan array binding signal (z-score)” value [16] was 2.17 and the “glycan array binding signal (z-score)” value [17] was 0.283. For the same binder, the “glycan array binding signal (z-score)” value [18] was 0.668, the “glycan array binding signal (z-score)” value [19] was 0.159 and the “glycan array binding signal (z-score)” value [20] was -0.553. For the same binder, the “glycan array binding signal (z-score)” value [21] was 2.59, the “glycan array binding signal (z-score)” value [22] was -0.211 and the “glycan array binding signal (z-score)” value [23] was 3.85.
